Results filed as inconclusive are left out. The source made the active and inactive calls. Calls come from the whole dose curve; as a rule, active = well fitted cell-killing curve with a large enough effect; inconclusive = small, poorly fitted or top-dose-only effect, or effect the other way; inactive = flat fitted curve, though single readings scatter.
What was measured:
Experiment in all cases: Primary qHTS to identify gynecologic anti-cancer compounds using libraries of approved drugs and bioactive compounds (AID 1345084); note: nearly all actives have a fitted effect of over 55% in size
C33A = settings: Gynecologic cancer cell panel viability, ATPlite luminescence, 48 h; series mostly up to 57.5 µM
Summary of the method: (§1)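 Five-point cytotoxicity, 48 h drug exposure at 37 C, 5% CO2, on cells seeded 16 h beforehand. ATP content read by ATPlite luminescence.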

CAOV3 = settings: Gynecologic cancer cell panel viability, ATPlite luminescence, 48 h; series mostly up to 57.5 µM
Summary of the method: as §1

CASKI = settings: Gynecologic cancer cell panel viability, ATPlite luminescence, 48 h; series mostly up to 57.5 µM
Summary of the method: as §1

Es-2 = settings: Gynecologic cancer cell panel viability, ATPlite luminescence, 48 h; series mostly up to 57.5 µM
Summary of the method: as §1

HeLa = settings: Gynecologic cancer cell panel viability, ATPlite luminescence, 48 h; series mostly up to 57.5 µM
Summary of the method: as §1

Hek293T = settings: Gynecologic cancer cell panel viability, ATPlite luminescence, 48 h, control line for the selectivity index; series mostly up to 57.5 µM
Summary of the method: as §1

OV90 = settings: Gynecologic cancer cell panel viability, ATPlite luminescence, 48 h; series mostly up to 57.5 µM
Summary of the method: as §1

JEG-3 = settings: Gynecologic cancer cell panel viability, ATPlite luminescence, 48 h; series mostly up to 57.5 µM
Summary of the method: as §1

PA-1 = settings: Gynecologic cancer cell panel viability, ATPlite luminescence, 48 h; series mostly up to 57.5 µM
Summary of the method: as §1

SKOV3 = settings: Gynecologic cancer cell panel viability, ATPlite luminescence, 48 h; series mostly up to 57.5 µM
Summary of the method: as §1

Tov-21-G = settings: Gynecologic cancer cell panel viability, ATPlite luminescence, 48 h; series mostly up to 57.5 µM
Summary of the method: as §1

Tov112D = settings: Gynecologic cancer cell panel viability, ATPlite luminescence, 48 h; series mostly up to 57.5 µM
Summary of the method: as §1

Measured: Potency

COc1ccc2nc(-c3cc(OC)c(OC)c(OC)c3)cc(C(=O)NCC(=O)Nc3ccc(C(C)=O)cc3)c2c1
inactive: C33A | CAOV3 | CASKI | Es-2 | HeLa | Hek293T | OV90

Cc1cccc(-c2[nH]ncc2-c2ccnc3ccccc23)n1
not listed: OV90
inactive: all other assays above

O=C(Nc1ccc(Cl)cc1)Nc1cccc(-c2cccc(N3CCCC3)n2)c1
not listed: JEG-3
inactive: all other assays above

COc1cc(/C=N\NC(=O)c2ccc3c(c2)OCO3)ccc1OCc1ccccc1
not listed: OV90 | PA-1 | SKOV3
inactive: all other assays above

CN1CCC(c2cn(C)c3ccc(OS(=O)(=O)c4c(F)cccc4F)cc23)CC1
not listed: OV90 | SKOV3
inactive: all other assays above

COc1cc(CN(CCN)C(=O)c2cccs2)ccc1OCc1ccccc1
not listed: OV90
inactive: all other assays above

O=C(NC[C@H](O)CN1CCc2ccccc2C1)c1ccnc(NC2CCC2)c1
not listed: OV90
inactive: all other assays above

CC1=C(c2ccc(NC(=O)c3c(F)cccc3F)cc2)CN(c2nccs2)CC1
not listed: OV90 | JEG-3
inactive: all other assays above

Cc1csc(N(C(=O)CSc2ccc(-c3ccccc3)nn2)C2CC2)n1
not listed: OV90 | SKOV3
inactive: all other assays above

NC(=O)C1=CC2C3C=CC2C(OC3=O)O1 (stereo not given)
not listed: JEG-3
inactive: all other assays above

Cc1ccc(S(=O)(=O)N2CCC[C@H]2c2ccc(F)cc2)cc1
not listed: OV90
inactive: all other assays above

Cc1nc2cc(C(=O)NCc3ccccn3)nn2c(C)c1Cc1cccc(Cl)c1
not listed: OV90 | SKOV3
inactive: all other assays above

CC(=O)OC1CCC2(C)C(CCC3(C)C2CC=C2C4C(C)C(C)CCC4(C)CCC23C)C1(C)C(=O)O (stereo not given)
not listed: JEG-3 | SKOV3
inactive: all other assays above

Fc1ccc(-c2nc(-c3ccccc3F)[nH]c2-c2ccncc2)cc1
not listed: OV90
inactive: all other assays above

CCNC1(C(N)=O)CCN(c2ncnc3c2nc(-c2ccccc2Cl)n3-c2ccc(Cl)cc2)CC1
not listed: JEG-3
inactive: all other assays above

CCC(C)C1NC(=O)C(Cc2ccccc2)NC(=O)C(CCCCCC(=O)C(O)CO)NC(=O)C2CCCCN2C1=O (stereo not given)
not listed: OV90 | PA-1
inactive: all other assays above

CC(=O)OC1CC(O)(C(C)C)C2C(OC(=O)c3ccc(O)cc3)C=C(C)C(=O)CC12C (stereo not given)
not listed: OV90
inactive: all other assays above

From PubChem BioAssay (NCATS)
